The source of these data is PubChem BioAssay (NCI).

Compounds without any hit were thinned out: in the full panel of roughly 83,000, 20% have a hit.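 The test compound was applied at a single concentration to cells in 96-well plates for 48 hours, and percent growth was recorded.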 A number with no mark means an inactive call. Activity calls are given as the source filed them. The calls were made as follows: active = growth percent below 10; inactive = the rest.

Holding throughout (experiment): NCI-60 one-dose screen, 48 h (100 = growth as untreated, 0 = no growth, -100 = all killed)
The test system of one test is SN12C renal. To be noted: 10 µM unless noted.
The next test concerns UO-31 renal. To be noted: 10 µM unless noted.
Another test relates to TK-10 renal. The following applies: 10 µM unless noted.
The next test relates to ACHN renal. To be noted: 10 µM unless noted.
Another test has as its system CAKI-1 renal. To be noted: 10 µM unless noted.
For a further test, the system named is A498 renal. To be noted: 10 µM unless noted.
Another test has as its system CCRF-CEM leukemia. The following applies: 10 µM unless noted.
For the next test, the system named is MOLT-4 leukemia. To be noted: 10 µM unless noted.
The subject of the next test is SR leukemia. To be noted: 10 µM unless noted.
In the next test the test system is RPMI-8226 leukemia. The following applies: 10 µM unless noted.
The test system of another test is OVCAR-8 ovarian. The following applies: 10 µM unless noted.
In a further test the test system is OVCAR-5 ovarian. To be noted: 10 µM unless noted.
The test system of another test is OVCAR-4 ovarian. To be noted: 10 µM unless noted.
In the next test the test system is SK-OV-3 ovarian. The following applies: 10 µM unless noted.
A further test has as its system IGROV1 ovarian. The following applies: 10 µM unless noted.
The next test relates to OVCAR-3 ovarian. The following applies: 10 µM unless noted.
The subject of the next test is HS 578T breast. The following applies: 10 µM.
A further test relates to NCI/ADR-RES ovarian. The following applies: 10 µM unless noted.

With `CC(=O)N1N=C(c2ccc(C)cc2)CC1c1cn(-c2ccccc2)nc1-c1cccc(Nc2ccnc3cc(Cl)ccc23)c1` (centres undefined), the growth in the test on SN12C renal was 46.2%; in the test with UO-31 renal it was 77.1%; with TK-10 renal, 61.3%; in the test on ACHN renal it was 81.2%; in the test on CAKI-1 renal, 101%; in the test with A498 renal it was 82.2%. In addition, the growth with CCRF-CEM leukemia was -19.7% (active); with MOLT-4 leukemia, 23.4%; with SR leukemia it was -4.15% (active); in the test on RPMI-8226 leukemia it was -11% (active); with OVCAR-8 ovarian, 46.4%; in the test on OVCAR-5 ovarian, 133%. For the same molecule, the growth with OVCAR-4 ovarian is 120%; with SK-OV-3 ovarian it was 114%; in the test with IGROV1 ovarian, 48.9%; with OVCAR-3 ovarian, 84.7%; in the test with HS 578T breast, 80.3%.
Take `COc1ccc(/C=C2\N=C(c3cccnc3)N(c3ccccc3)NC2=O)cc1`: the growth in the test with SN12C renal was 105%; in the test on UO-31 renal, 82.2%; in the test on TK-10 renal, 101%; in the test on ACHN renal, 115%; in the test on CAKI-1 renal it was 97.6%; with A498 renal, 71.8%. Further, the growth in the test with CCRF-CEM leukemia was -21.1% (active); in the test on MOLT-4 leukemia it was 85.6%; in the test with SR leukemia, 92.7%; with RPMI-8226 leukemia it was 68.5%; with OVCAR-8 ovarian it was 95.9%; with OVCAR-5 ovarian, 103%. In addition, the growth in the test on OVCAR-4 ovarian is 99.7%; in the test with SK-OV-3 ovarian, 130%; in the test on IGROV1 ovarian it was 115%; in the test on OVCAR-3 ovarian, 95.9%; with HS 578T breast it was 92%; in the test with NCI/ADR-RES ovarian it was 100%.
Regarding `CCCCn1c(C)nc2ccc(Nc3nc(Cl)nc4nc[nH]c34)cc21`, the growth in the test on SN12C renal was 74.6%; with UO-31 renal it was 57.8%; with TK-10 renal, 67.3%; in the test on ACHN renal, 79%; in the test with CAKI-1 renal it was 60.5%; with A498 renal it was -0.303% (active). Moreover, the growth in the test with CCRF-CEM leukemia was 53%; in the test with MOLT-4 leukemia it was 37.9%; with SR leukemia, 42.5%; in the test on RPMI-8226 leukemia, 43.7%; with OVCAR-8 ovarian, 78.2%; in the test on OVCAR-5 ovarian, 74.5%. Besides, the growth was 68.4% with OVCAR-4 ovarian; 77% in the test with SK-OV-3 ovarian; 68.2% in the test on IGROV1 ovarian; 62.7% with OVCAR-3 ovarian; 6.13% (active) with HS 578T breast; 101% with NCI/ADR-RES ovarian.
Consider `Nc1ncnc2c1N=C(c1ccc(F)cc1)CC(c1sc(Cl)nc1Cl)N2` (centres undefined), for which the growth in the test with SN12C renal is 81.3%; in the test with UO-31 renal it was 63.2%; in the test on TK-10 renal it was 93.2%; with CAKI-1 renal it was 98%; in the test on A498 renal it was 68.9%; in the test on CCRF-CEM leukemia, 29.1%. For the same molecule, the growth in the test on RPMI-8226 leukemia is 76.5%; in the test with OVCAR-8 ovarian, 87.4%; in the test with OVCAR-5 ovarian it was 99.6%; with OVCAR-4 ovarian, 97.9%; in the test on SK-OV-3 ovarian, 95.7%; in the test with IGROV1 ovarian, 93.5%. Also, the growth with OVCAR-3 ovarian is 101%.
Take `COC1=CC(c2ccc[nH]2)=N/C1=C\c1[nH]c(C)c(C(=O)CCCCCCCCC(=O)O[C@H]2CC[C@H]3C4CCc5cc(O)ccc5C4CC[C@]23C)c1C` (some centres undefined): the growth with SN12C renal is 39.6%; in the test with UO-31 renal, -13.3% (active); in the test on TK-10 renal, 34.1%; in the test on ACHN renal, 24.3%; with CAKI-1 renal it was 40.5%; in the test with A498 renal, -0.91% (active). In addition, the growth in the test with CCRF-CEM leukemia was 11.5%; in the test with MOLT-4 leukemia, 19.5%; in the test on SR leukemia it was -14.6% (active); in the test with RPMI-8226 leukemia, 33.2%; in the test on OVCAR-8 ovarian it was 12.2%; with OVCAR-5 ovarian it was 52.1%. In addition, the growth with OVCAR-4 ovarian was 49.7%; with SK-OV-3 ovarian it was 49.2%; in the test with OVCAR-3 ovarian, 13.7%; in the test on HS 578T breast, 10.7%; in the test with NCI/ADR-RES ovarian, 68.3%.
Regarding `COc1ccccc1NC(=O)OCC12COCN1COC2`, the growth was 100% with SN12C renal; 94.9% with UO-31 renal; 108% with TK-10 renal; 100% with CAKI-1 renal; 80.5% with A498 renal; 102% in the test with CCRF-CEM leukemia. Also, the growth is 95.9% in the test on MOLT-4 leukemia; 93.8% in the test on SR leukemia; 99.8% with RPMI-8226 leukemia; 96% in the test on OVCAR-8 ovarian; 105% in the test with OVCAR-4 ovarian; 105% with SK-OV-3 ovarian. In addition, the growth with IGROV1 ovarian is 109%; in the test on OVCAR-3 ovarian it was 116%; with HS 578T breast, 110%; in the test with NCI/ADR-RES ovarian, 107%.
With `COc1ccc(C2CC(c3cccc(Nc4ccnc5cc(Cl)ccc45)c3)=NN2c2ccc(Cl)cc2)cc1` (centres undefined), the growth in the test with SN12C renal was 89.7%; in the test with UO-31 renal it was 50.1%; in the test on TK-10 renal it was 93.6%; with ACHN renal, 50.5%; with CAKI-1 renal it was 1.94% (active); in the test with A498 renal it was 49.7%. Moreover, the growth was 53.5% with CCRF-CEM leukemia; 69.7% in the test on SR leukemia; 42.6% in the test on RPMI-8226 leukemia; 56.6% in the test with OVCAR-8 ovarian; 84.4% with OVCAR-5 ovarian; 95.9% with OVCAR-4 ovarian. For the same molecule, the growth in the test with SK-OV-3 ovarian is 94.7%; in the test on IGROV1 ovarian, 99.1%; in the test on OVCAR-3 ovarian, 74.2%; in the test with HS 578T breast it was 90.5%.
Take `CCOC(=O)c1ccccc1SC(C[N+](=O)[O-])c1ccccc1` (centres undefined): the growth in the test with SN12C renal was 93.4%; in the test on UO-31 renal, 99.4%; with TK-10 renal, 92.9%; with ACHN renal, 88.7%; with CAKI-1 renal it was 92.5%; in the test on A498 renal it was 87%. The growth in the test with CCRF-CEM leukemia is 65.5%; in the test with MOLT-4 leukemia, 94.3%; in the test on SR leukemia, 38.2%; with RPMI-8226 leukemia it was -41.5% (active); in the test with OVCAR-8 ovarian it was 85.8%; in the test on OVCAR-5 ovarian, 100%. The growth with OVCAR-4 ovarian is 89.1%; in the test on SK-OV-3 ovarian, 117%; in the test on IGROV1 ovarian, 72.1%; in the test with OVCAR-3 ovarian it was 104%; in the test with NCI/ADR-RES ovarian, 112%.
For `COc1ccc(-c2nc(-c3ccccc3OCc3ccccc3OC)nc(C)c2C(C)=O)cc1`, the growth is 85.1% with SN12C renal; 64.3% in the test with UO-31 renal; 87% with ACHN renal; 73.3% in the test on CAKI-1 renal; 79.1% in the test on A498 renal; 73.1% with CCRF-CEM leukemia. Also, the growth in the test with MOLT-4 leukemia is 62.4%; with SR leukemia it was 78.8%; in the test on RPMI-8226 leukemia, 73%; with OVCAR-8 ovarian, 86.9%; with OVCAR-5 ovarian, 94.1%; in the test on OVCAR-4 ovarian it was 94.9%. In addition, the growth was 96.1% in the test with SK-OV-3 ovarian; 89.7% in the test on IGROV1 ovarian; 102% with OVCAR-3 ovarian; 72.8% with HS 578T breast; 83.7% in the test with NCI/ADR-RES ovarian.
